# Assay results taken from PubChem BioAssay (NCATS).
# Values joined by “and” are separate entries in the source; they are usually repeats but may differ in a detail not shown here. Equal values may be shown once. Records with an inconclusive call do not appear. Where a call stands in place of a potency, no number is given. A number with no mark means an inactive call. Active and inactive are the calls of the source. Calls come from the whole dose curve; as a rule, active = well fitted curve in the direction sought with a large enough effect; inconclusive = small, poorly fitted or top-dose-only effect, or another doubt; inactive = no such curve, though single readings can be large; an effect the other way counts as inactive or inconclusive.
# Experiments:
# TAB109 = experiment: qHTS profiling for inhibitors of Plasmodium falciparum proliferation (AID 504749); note: nearly all actives have a fitted effect of over 60% in size; conditions: P. falciparum in erythrocytes, SYBR Green DNA, 72 h; series mostly up to 28.7 µM
# Method in brief: (§1)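 SYBR Green fluorescence of parasite DNA, read after lysis and overnight dark incubation, measured growth over 72 h in erythrocyte culture at 0.3% parasitemia and 2.5% hematocrit. Data normalised to DMSO and 0.29 uM artemisinin, with plate-drift correction.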
# TAB113 = experiment: as above; conditions: P. falciparum in erythrocytes, SYBR Green DNA, 72 h; series mostly up to 28.7 µM
# Method in brief: as §1
# TAB165 = experiment: as above; conditions: P. falciparum in erythrocytes, SYBR Green DNA, 72 h; series mostly up to 28.7 µM
# Method in brief: as §1
# W2 = experiment: as above; conditions: P. falciparum in erythrocytes, SYBR Green DNA, 72 h; series mostly up to 28.7 µM
# Method in brief: as §1
# CRL-7250 = normal cell line; experiment: Cytotoxic Profiling of Annotated Libraries Using Quantitative High-Throughput Screening (AID 1296008); conditions: Five cell lines viability, CellTiter-Glo ATP luminescence, 48-72 h; max response: hits give low values; note: nearly all actives have a fitted effect of over 60% in size; note: potency is the fitted concentration of half-maximal effect
# Method in brief: (§2)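 Cytotoxicity was measured as CellTiter-Glo ATP luminescence, read after 10 min at room temperature. Compound treatment of the cells lasted 48 or 72 hr at 37 degrees Celsius in a qHTS format.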
# HEK293 = experiment: as above; conditions: Five cell lines viability, CellTiter-Glo ATP luminescence, 48-72 h; max response: hits give low values
# Method in brief: as §2
# HaCat [1] = experiment: as above; conditions: Five cell lines viability, CellTiter-Glo ATP luminescence, 48-72 h; max response: hits give low values
# Method in brief: as §2
# KB-3-1 = experiment: as above; conditions: Five cell lines viability, CellTiter-Glo ATP luminescence, 48-72 h; max response: hits give low values
# Method in brief: as §2
# NIH3T3 [2] = experiment: as above; conditions: Five cell lines viability, CellTiter-Glo ATP luminescence, 48-72 h; max response: hits give low values
# Method in brief: as §2
# HACAT [3] = experiment: qHTS assay to identify novel small-molecules to repurpose for Merkel cell carcinoma treatment (AID 1296009); conditions: MCC and control cell lines, CellTiter-Glo viability, 72 h; at 44.8 µM (top of the series) unless noted; note: nearly all actives have a fitted effect of over 60% in size
# Method in brief: (§3)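 Cell viability, measured as CellTiter-Glo luminescence, was normalized between DMSO and no-cell wells. The cells had been exposed to 8- or 11-point compound dilutions for 72 hr at 37 degree celsius.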
# HEK293T = experiment: as above; conditions: MCC and control cell lines, CellTiter-Glo viability, 72 h; at 44.8 µM (top of the series) unless noted
# Method in brief: as §3
# MCC-13 = experiment: as above; conditions: MCC and control cell lines, CellTiter-Glo viability, 72 h; series mostly up to 46 µM
# Method in brief: as §3
# MCC-26 = experiment: as above; conditions: MCC and control cell lines, CellTiter-Glo viability, 72 h; series mostly up to 46 µM
# Method in brief: as §3
# MKL-1 = experiment: as above; conditions: MCC and control cell lines, CellTiter-Glo viability, 72 h; series mostly up to 46 µM
# Method in brief: as §3
# MKL-2 = experiment: as above; conditions: MCC and control cell lines, CellTiter-Glo viability, 72 h; series mostly up to 46 µM
# Method in brief: as §3
# UISO = experiment: as above; conditions: MCC and control cell lines, CellTiter-Glo viability, 72 h; series mostly up to 46 µM
# Method in brief: as §3
# WaGa = experiment: as above; conditions: MCC and control cell lines, CellTiter-Glo viability, 72 h; series mostly up to 46 µM
# Method in brief: as §3
# C33A = experiment: Primary qHTS to identify gynecologic anti-cancer compounds using libraries of approved drugs and bioactive compounds (AID 1345084); conditions: Gynecologic cancer cell panel viability, ATPlite luminescence, 48 h; series mostly up to 57.5 µM; note: nearly all actives have a fitted effect of over 55% in size
# Method in brief: (§4)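 Cell viability after 48 h drug treatment, ATPlite luminescence readout; five doses.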
# CAOV3 = experiment: as above; conditions: Gynecologic cancer cell panel viability, ATPlite luminescence, 48 h; series mostly up to 57.5 µM
# Method in brief: as §4
# NIH3T3 [4] = experiment: qHTS assay to identify novel small-molecules to repurpose for Merkel cell carcinoma treatment (AID 1296009); conditions: MCC and control cell lines, CellTiter-Glo viability, 72 h; at 44.8 µM (top of the series) unless noted; note: nearly all actives have a fitted effect of over 60% in size
# Method in brief: as §3
compound,measurement,setting,value
O=C(O)c1ccccc1-c1ccc(C(F)(F)F)cc1,Potency,TAB109,inactive
same,Potency,TAB113,inactive
same,Potency,TAB165,inactive
same,Potency,W2,inactive
same,outcome,CRL-7250,inactive
same,outcome,HEK293,inactive
same,outcome,HaCat [1],inactive
same,max response,KB-3-1,-5.64%
same,max response,NIH3T3 [2],-3.57%
same,outcome,HACAT [3],inactive
same,outcome,HEK293T,inactive
same,Potency,MCC-13,inactive
same,Potency,MCC-26,inactive
same,Potency,MKL-1,inactive
same,Potency,MKL-2,inactive
same,Potency,UISO,inactive
same,Potency,WaGa,inactive
same,Potency,C33A,inactive
Cc1cc2nc3c(=O)[nH]c(=O)nc-3n(C[C@H](O)[C@H](O)[C@H](O)CO)c2cc1C,outcome,CRL-7250,inactive
same,max response,HEK293,-5.47%
same,max response,HaCat [1],-19.1%
same,max response,KB-3-1,-1.52% and 0.485%
same,max response,NIH3T3 [2],4.08%
same,Potency,MCC-13,inactive
same,Potency,MCC-26,inactive
same,Potency,MKL-1,inactive
same,Potency,MKL-2,inactive
same,Potency,UISO,inactive
same,Potency,WaGa,inactive
same,Potency,C33A,inactive
same,Potency,CAOV3,inactive
CCCCN(CCCC)CCCOC(=O)c1ccc(N)cc1,Potency,TAB109,inactive
same,Potency,TAB113,inactive
same,Potency,TAB165,inactive
same,outcome,CRL-7250,inactive
same,outcome,HEK293,inactive
same,max response,HaCat [1],-1.28%
same,max response,KB-3-1,-15.2%
same,outcome,NIH3T3 [2],inactive
same,outcome,HEK293T,inactive
same,Potency,MCC-13,inactive
same,Potency,MCC-26,inactive
same,Potency,MKL-1,inactive
same,Potency,MKL-2,inactive
same,outcome,NIH3T3 [4],inactive
same,Potency,UISO,inactive
same,Potency,WaGa,inactive
same,Potency,C33A,inactive
CC(C)C(=O)c1c(C(C)C)nn2ccccc12,max response,CRL-7250,-8.07%
same,max response,HEK293,-1.74%
same,max response,HaCat [1],2.88%
same,max response,KB-3-1,-2.88%
same,max response,NIH3T3 [2],-15.3%
same,Potency,MCC-13,inactive
same,Potency,MCC-26,inactive
same,Potency,MKL-1,inactive
same,Potency,MKL-2,inactive
same,Potency,UISO,inactive
same,Potency,WaGa,inactive
same,Potency,C33A,inactive
same,Potency,CAOV3,inactive
C[C@H](NC(CCc1ccccc1)C(=O)O)C(=O)N1CCC[C@H]1C(=O)O (some centres not stated),outcome,CRL-7250,inactive
same,max response,HEK293,3.49%
same,outcome,HaCat [1],inactive
same,max response,KB-3-1,-16.2%
same,max response,NIH3T3 [2],1.23%
same,outcome,HACAT [3],inactive
same,Potency,MCC-13,inactive
same,Potency,MCC-26,inactive
same,Potency,MKL-1,inactive
same,Potency,MKL-2,inactive
same,Potency,UISO,inactive
same,Potency,WaGa,inactive
same,Potency,C33A,inactive
same,Potency,CAOV3,inactive
O=C(O)CN1C(=O)c2cccc3cccc(c23)C1=O,Potency,TAB109,inactive
same,Potency,TAB113,inactive
same,Potency,TAB165,inactive
same,Potency,W2,inactive
same,max response,CRL-7250,-6.05%
same,outcome,HEK293,inactive
same,outcome,HaCat [1],inactive
same,max response,KB-3-1,-7.36%
same,max response,NIH3T3 [2],0.928%
same,outcome,HACAT [3],inactive
same,outcome,HEK293T,inactive
same,Potency,MCC-13,inactive
same,Potency,MCC-26,inactive
same,Potency,MKL-1,inactive
same,Potency,MKL-2,inactive
same,Potency,UISO,inactive
same,Potency,WaGa,inactive
same,Potency,C33A,inactive
C[C@H]1O[C@@H](n2cc(F)c(=O)[nH]c2=O)[C@H](O)[C@@H]1O,Potency,TAB109,inactive
same,Potency,TAB113,inactive
same,Potency,TAB165,inactive
same,Potency,W2,inactive
same,max response,CRL-7250,-5.52%
same,outcome,HEK293,inactive
same,Potency,HaCat [1],10.6 µM (active)
same,max response,KB-3-1,-0.506%
same,max response,NIH3T3 [2],-23.8%
same,outcome,HEK293T,inactive
same,Potency,MCC-13,inactive
same,Potency,MCC-26,inactive
same,Potency,MKL-1,inactive
same,Potency,MKL-2,inactive
same,Potency,UISO,inactive
same,Potency,WaGa,inactive
same,Potency,C33A,inactive
same,Potency,CAOV3,inactive
Cc1cc(O)cc2c1O[C@](C)(CCC[C@H](C)CCC[C@H](C)CCCC(C)C)CC2,Potency,TAB109,inactive
same,Potency,TAB113,inactive
same,Potency,TAB165,inactive
same,Potency,W2,inactive
same,max response,CRL-7250,-1.48%
same,max response,HEK293,2.12%
same,outcome,HaCat [1],inactive
same,max response,KB-3-1,-4.01% and 1.69%
same,outcome,NIH3T3 [2],inactive
same,outcome,HACAT [3],inactive
same,Potency,MCC-13,inactive
same,Potency,MCC-26,inactive
same,Potency,MKL-1,inactive
same,Potency,MKL-2,inactive
same,outcome,NIH3T3 [4],inactive
same,Potency,UISO,inactive
same,Potency,WaGa,inactive
same,Potency,C33A,inactive
O=c1cc(CO)occ1O,Potency,TAB109,inactive
same,Potency,TAB113,inactive
same,Potency,TAB165,inactive
same,Potency,W2,inactive
same,max response,CRL-7250,-3.51%
same,outcome,HEK293,inactive
same,max response,HaCat [1],2.79%
same,max response,KB-3-1,1.74% and -12.5%
same,max response,NIH3T3 [2],-2.71%
same,outcome,HEK293T,inactive
same,Potency,MCC-13,inactive
same,Potency,MCC-26,inactive
same,Potency,MKL-1,inactive
same,Potency,MKL-2,inactive
same,Potency,UISO,inactive
same,Potency,WaGa,inactive
same,Potency,C33A,inactive
same,Potency,CAOV3,inactive
COc1ccc2cc1Oc1cc3c(cc1OC)CC[N+](C)(C)[C@H]3Cc1ccc(cc1)Oc1c(OC)c(OC)cc3c1[C@@H](C2)[N+](C)(C)CC3,outcome,CRL-7250,inactive
same,outcome,HEK293,inactive
same,max response,HaCat [1],0.882%
same,max response,KB-3-1,0.968%
same,outcome,NIH3T3 [2],inactive
same,outcome,HEK293T,inactive
same,Potency,MCC-13,inactive
same,Potency,MCC-26,inactive
same,Potency,MKL-1,inactive
same,Potency,MKL-2,inactive
same,outcome,NIH3T3 [4],inactive
same,Potency,UISO,inactive
same,Potency,WaGa,inactive
same,Potency,C33A,inactive
same,Potency,CAOV3,inactive
